# High-throughput results from PubChem.
# The list is not random: actives were taken first. Their share in the collection is about 3.1%.
# Tau ThT inhib: inhibitors of human tau fibril formation, thioflavin T binding | AID 1460 | recombinant tau K18 P301L, heparin-induced fibrillization, ThT fluorescence | hit rate 2.1% among 270,000 | Potency, µM (titrated, usually from 57.4 µM), without a hit: at the top dose activity, negative = inhibition, usual class: inhibitors | P10636; further: potency means the concentration at half of the fitted maximal effect; on the % scale 0 is the no-effect control and ±100 the full control effect; nearly all actives have a fitted effect of over 55% in size
# Target sequence (P10636 561-689 P618L limits assumed): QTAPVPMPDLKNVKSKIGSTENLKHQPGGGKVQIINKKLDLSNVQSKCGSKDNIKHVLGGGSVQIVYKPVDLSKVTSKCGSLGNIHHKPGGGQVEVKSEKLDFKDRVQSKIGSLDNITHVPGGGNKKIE
#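 In this qHTS, human K18 P301L tau is incubated with compound and heparin for 6 hr at 37 C, and Thioflavin T fluorescence then reports fibril load.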
# TRb SRC2 PPI: disrupts binding of human TR beta to SRC2 | TRbeta-SRC2 peptide binding, fluorescence polarization; receptor liganded with 1 µM T3 | Potency, µM (doses to about 106 µM), inactives show at the highest dose activity change, negative = inhibition, hits mostly inhibitors | hit rate 0.065% among 280,000 | AID 1469;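 further: potency means the concentration at half of the fitted maximal effect; plate controls were bound peptide for no effect and peptide without receptor for full effect; nearly all actives have a fitted effect of over 50% in size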
#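 A fluorescence polarization screen tested compounds at multiple concentrations against complex formation between 0.6 uM TRb ligand-binding domain and 20 nM Texas Red SRC2 peptide, with 1 uM T3 present; readout after 5 hr.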
# TR SRC2 fluor cs: Texas Red fluorescence interference in TRb-SRC2 counter-screen; TRb/SRC2 Texas Red total fluorescence interference; Potency, µM (top dose mostly 106 µM), inactives show at the top dose fluorescence change, negative = quenching; AID 1479; hit rate 0.29% among 280,000; active means well fitted curve in either direction with a large enough effect; inconclusive means small, poorly fitted or top-dose-only effect; further: potency means the concentration at half of the fitted maximal effect; on the % scale 0 is the no-effect control and ±100 the full control effect
#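 Flags fluorescent or light-absorbing compounds by total fluorescence, S + 2P, at 555 nm excitation and 632 nm emission. Mixture: 20 nM Texas Red SRC2 peptide, 0.6 uM human TRb LBD, 1 uM T3, 5% DMSO; compound exposure 5 h at ambient temperature.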
# Tau fluor counter: counter-screen for tau fibril formation inhibitors. tau K18 P301L (four-repeat tau fragment) Alexa594 fluorescence, heparin fibrillization. Potency, µM (highest dose often 57.7 µM), inactives show top-dose activity change, negative = decrease. hit rate 0.93% among 280,000. AID 1463; further: potency means the concentration at half of the fitted maximal effect; on the % scale 0 is the no-effect control and ±100 the full control effect; nearly all actives have a fitted effect of over 55% in size
#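 Human K18 P301L tau (15 uM unlabeled plus 0.24 uM Alexa 594-labeled, final) in 100 mM sodium acetate pH 7 was mixed with compound and 20 uM heparin and incubated 6 hr at 37 C.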
# Tau fibril FP: blocks human tau fibril formation measured by polarization; hit rate 0.39% among 280,000; AID 1468; Potency, µM (top dose mostly 57.7 µM), for inactives: top-dose activity, negative = inhibition, actives largely listed as inhibitors; P10636; K18 P301L tau heparin fibrillization, Alexa594 FP, 6 h; further: potency means the concentration at half of the fitted maximal effect; on the % scale 0 is the no-effect control and ±100 the full control effect; nearly all actives have a fitted effect of over 55% in size
#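 Read-out: fluorescence polarization of Alexa 594-labeled tau (0.24 uM), 555 nm excitation, 632 nm emission. Mixtures held 15 uM unlabeled K18 P301L, compound and 20 uM heparin, pH 7 acetate buffer, incubated 6 hr at 37 C.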
# RGS12 GoLoco inh-1: RGS12 GoLoco-Gai1 interaction inhibition; P63096; Gai1:RGS12 GoLoco peptide FP, rhodamine, 10 min; hit rate 0.44% among 230,000; Potency, µM (highest dose often 61.6 µM), for the others: top-dose activity, negative = inhibition, hits mostly inhibitors; active means well fitted inhibition curve with a large enough effect, not every such curve was filed as active; inactive means no such curve, though single readings can be large or run the other way; further: potency means the concentration at half of the fitted maximal effect; on the % scale 0 is the no-effect control and ±100 the full control effect; nearly all actives have a fitted effect of over 30% in size
# RGS12 GoLoco inh-2: confirmation of human RGS12 GoLoco motif inhibitors; AID 2390; shares compounds with RGS12 GoLoco inh-1; Potency, µM (titrated, usually from 57.1 µM), inactives show top-dose activity, negative = inhibition, most hits filed as inhibitors; hit rate 50% among 110; Gai1/rhodamine-RGS12 GoLoco peptide fluorescence polarization
# Starred values were filed as active, the others as inactive; ? = inconclusive; . = not tested or not shown; [ ] = dose if it differs, or a comment. Unless noted, the call rests on the fitted dose curve; in most records, active means well fitted curve in the direction sought with a large enough effect; inconclusive means small, poorly fitted or top-dose-only effect, or another doubt; inactive means no such curve, though single readings can be large; an effect the other way counts as inactive or inconclusive.
SMILES,Tau ThT inhib,TRb SRC2 PPI,TR SRC2 fluor cs,Tau fluor counter,Tau fibril FP,RGS12 GoLoco inh-1,RGS12 GoLoco inh-2
Cc1cc(C(C#N)c2ccc(Cl)cc2)c(Cl)cc1NC(=O)c1cc(I)cc(I)c1O (stereo not drawn),.,?,45µM*[quencher],.,.,.,.
COP(=S)(OC)Oc1ccc(S(=O)(=O)N(C)C)cc1,.,-5%,-1%,.,.,0%,.
C[N+]12CCC(CC1)C(C#N)(N1CCOCC1)C2 (stereo not drawn),3%,3%,-1%,8%,-1%,2.2µM*,?
CCOC(=O)C1CCCN(c2ccc([N+](=O)[O-])c3nonc23)C1 (stereo not drawn),?,?,50µM*[fluorescent],-7%,?,16µM*,.
Nc1nc(N)nc(NC2CC2)n1,.,1%[201 µM],1%[201 µM],.,.,.,.
CCCSc1nc2ccccc2c(=O)n1-c1ccccc1OC,?,-4%,-22%,-16%,-2%,.,.
C=C1C(O)(c2ccccc2)C2CC[N+]1(C)CC2 (stereo not drawn),-5%,-6%,-1%,2%,6%,10µM*,?
O=C1NC(=O)C(=Cc2ccccc2OCCOc2ccc([N+](=O)[O-])cc2)C(=O)N1,?,8%,-1%,-16%,?,20%,.
NC(N)=Nc1ccc2[nH]c3c(c2c1)C[C@@]1(O)[C@H]2Cc4ccc(O)c5c4[C@@]1(CCN2CC1CC1)[C@H]3O5,1%,-2%,-2%,-4%,-1%,2.8µM*,7.9µM*
CCCC[N+]12CCC(CC1)C(=C(c1ccccc1)c1ccccc1)C2,-11%,-3%,1%,-7%,-14%,7.9µM*,16µM*
O=[N+]([O-])c1ccc2ccc3cccc4ccc1c2c34,.,11%[201 µM],-9%[201 µM],.,.,.,.
CN(C(=O)Oc1ccc(C(C)(C)C)cc1)c1ccccc1,-5%,-3%,-1%,-3%,0%,12%,.
